{"source": "PubChem BioAssay AID1159580", "about": "(chemical genetic matrix, 2015)", "assay": "chemical genetic growth profiling, strain panel (AID 1159580);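 further: tested at 20 µM; growth read once vehicle control cultures reached saturation at 30 °C; 1 = growth at the plate median or of vehicle wells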", "settings": "growth OD", "note": "The campaign covered roughly 5,500 compounds. About 2,000 (36%) were called active. Another 18% or so got no clear call; they are omitted. The list shows a part of the results. Unmarked numbers belong to inactive results. No stated cut-off is given here; in the data, active means normalized growth mostly below about 0.91 (no sharp cut-off); inconclusive means no clear call, values can overlap the other calls; inactive means mostly above about 0.92."}
{"smiles": "COc1cc2c(cc1OC)C1C(=O)c3c(cc4c(c3O)C=CC(C)(C)O4)OC1CO2", "note": "(configuration not stated)", "values": [{"measurement": "normalized growth", "setting": "S. cerevisiae deletion strains, locus YBR021W, strain FUR4, stronger effect = lower value", "value": 1}, {"measurement": "normalized growth", "setting": "S. cerevisiae deletion strains, locus YBR229C, strain ROT2, stronger effect = lower value", "value": 1.02}, {"measurement": "normalized growth", "setting": "S. cerevisiae deletion strains, locus YCL029C, strain bik1, stronger effect = lower value", "value": 1.03}, {"measurement": "normalized growth", "setting": "S. cerevisiae deletion strains, locus YDL035C, strain GPR1, stronger effect = lower value", "value": 1.03}, {"measurement": "normalized growth", "setting": "S. cerevisiae deletion strains, locus YDL074C, strain BRE1, stronger effect = lower value", "value": 1.13}, {"measurement": "normalized growth", "setting": "S. cerevisiae deletion strains, locus YDL101C, strain DUN1, stronger effect = lower value", "value": 1.01}, {"measurement": "normalized growth", "setting": "S. cerevisiae deletion strains, locus YDL134C, strain PPH21, stronger effect = lower value", "value": 1}, {"measurement": "normalized growth", "setting": "S. cerevisiae deletion strains, locus YDL185W, strain tfp1, stronger effect = lower value", "value": 1.02}, {"measurement": "normalized growth", "setting": "S. cerevisiae deletion strains, locus YDL192W, strain arf1, stronger effect = lower value", "value": 0.996}, {"measurement": "normalized growth", "setting": "S. cerevisiae deletion strains, locus YDR101C, strain arx1, stronger effect = lower value", "value": 0.99}, {"measurement": "normalized growth", "setting": "S. cerevisiae deletion strains, locus YDR162C, strain NBP2, stronger effect = lower value", "value": 1.03}, {"measurement": "normalized growth", "setting": "S. cerevisiae deletion strains, locus YDR318W, strain mcm21, stronger effect = lower value", "value": 1.02}, {"measurement": "normalized growth", "setting": "S. cerevisiae deletion strains, locus YDR388W, stronger effect = lower value", "value": 1.02}, {"measurement": "normalized growth", "setting": "S. cerevisiae deletion strains, locus YDR502C, strain sam2, stronger effect = lower value", "value": 1.02}, {"measurement": "normalized growth", "setting": "S. cerevisiae deletion strains, locus YER110C, stronger effect = lower value", "value": 1.02}, {"measurement": "normalized growth", "setting": "S. cerevisiae deletion strains, locus YER155C, strain BEM2, stronger effect = lower value", "value": 1.04}, {"measurement": "normalized growth", "setting": "S. cerevisiae deletion strains, locus YER167W, strain BCK2, stronger effect = lower value", "value": 1.01}, {"measurement": "normalized growth", "setting": "S. cerevisiae deletion strains, locus YGL078C, strain dbp3, stronger effect = lower value", "value": 1.01}, {"measurement": "normalized growth", "setting": "S. cerevisiae deletion strains, locus YGL086W, strain mad1, stronger effect = lower value", "value": 1.01}, {"measurement": "normalized growth", "setting": "S. cerevisiae deletion strains, locus YGL248W, strain PDE1, stronger effect = lower value", "value": 1.03}, {"measurement": "normalized growth", "setting": "S. cerevisiae deletion strains, locus YGR135W, strain pre9, stronger effect = lower value", "value": 1.06}, {"measurement": "normalized growth", "setting": "S. cerevisiae deletion strains, locus YGR229C, strain SMI1, stronger effect = lower value", "value": "1.3 [resistant] (active)"}, {"measurement": "normalized growth", "setting": "S. cerevisiae deletion strains, locus YGR252W, strain gcn5, stronger effect = lower value", "value": 1.08}, {"measurement": "normalized growth", "setting": "S. cerevisiae deletion strains, locus YHR079C, strain IRE1 (second series), stronger effect = lower value", "value": 1.02}, {"measurement": "normalized growth", "setting": "S. cerevisiae deletion strains, locus YHR094C, strain hxt1, stronger effect = lower value", "value": 1.03}, {"measurement": "normalized growth", "setting": "S. cerevisiae deletion strains, locus YHR129C, strain ARP1, stronger effect = lower value", "value": 1.02}, {"measurement": "normalized growth", "setting": "S. cerevisiae deletion strains, locus YHR200W, strain rpn10, stronger effect = lower value", "value": 1.02}, {"measurement": "normalized growth", "setting": "S. cerevisiae deletion strains, locus YIL066C, strain RNR3, stronger effect = lower value", "value": 1}, {"measurement": "normalized growth", "setting": "S. cerevisiae deletion strains, locus YIL073C, strain SPO22, stronger effect = lower value", "value": 1.28}, {"measurement": "normalized growth", "setting": "S. cerevisiae deletion strains, locus YIL125W, strain kgd1, stronger effect = lower value", "value": 1}, {"measurement": "normalized growth", "setting": "S. cerevisiae deletion strains, locus YIR030C, strain dcg1, stronger effect = lower value", "value": 1.02}, {"measurement": "normalized growth", "setting": "S. cerevisiae deletion strains, locus YJL095W, strain BCK1, stronger effect = lower value", "value": 1.05}, {"measurement": "normalized growth", "setting": "S. cerevisiae deletion strains, locus YJL134W, strain LCB3, stronger effect = lower value", "value": 1.01}, {"measurement": "normalized growth", "setting": "S. cerevisiae deletion strains, locus YJL168C, strain set2, stronger effect = lower value", "value": 1.03}, {"measurement": "normalized growth", "setting": "S. cerevisiae deletion strains, locus YJL187C, strain SWE1 (second series), stronger effect = lower value", "value": 1.01}, {"measurement": "normalized growth", "setting": "S. cerevisiae deletion strains, locus YKL009W, strain mrt4, stronger effect = lower value", "value": 1.04}, {"measurement": "normalized growth", "setting": "S. cerevisiae deletion strains, locus YKL068W, stronger effect = lower value", "value": 1.01}, {"measurement": "normalized growth", "setting": "S. cerevisiae deletion strains, locus YKL085W, strain MDH1 (second series), stronger effect = lower value", "value": 1.01}, {"measurement": "normalized growth", "setting": "S. cerevisiae deletion strains, locus YKL085W, strain MDH1, stronger effect = lower value", "value": 1.01}, {"measurement": "normalized growth", "setting": "S. cerevisiae deletion strains, locus YKL190W, strain CNB1, stronger effect = lower value", "value": 1}, {"measurement": "normalized growth", "setting": "S. cerevisiae deletion strains, locus YKR001C, strain vps1, stronger effect = lower value", "value": "0.724 (active)"}, {"measurement": "normalized growth", "setting": "S. cerevisiae deletion strains, locus YLR039C, strain RIC1, stronger effect = lower value", "value": 0.992}, {"measurement": "normalized growth", "setting": "S. cerevisiae deletion strains, locus YLR058C, strain SHM2, stronger effect = lower value", "value": 1.01}, {"measurement": "normalized growth", "setting": "S. cerevisiae deletion strains, locus YLR102C, strain apc9, stronger effect = lower value", "value": 1.02}, {"measurement": "normalized growth", "setting": "S. cerevisiae deletion strains, locus YLR262C, strain YPT6, stronger effect = lower value", "value": 0.991}, {"measurement": "normalized growth", "setting": "S. cerevisiae deletion strains, locus YLR268W, strain sec22, stronger effect = lower value", "value": 1.02}, {"measurement": "normalized growth", "setting": "S. cerevisiae deletion strains, locus YLR342W, strain FKS1 (second series), stronger effect = lower value", "value": 0.961}, {"measurement": "normalized growth", "setting": "S. cerevisiae deletion strains, locus YLR371W, strain rom2, stronger effect = lower value", "value": 1.03}, {"measurement": "normalized growth", "setting": "S. cerevisiae deletion strains, locus YLR418C, strain cdc73, stronger effect = lower value", "value": 1.13}, {"measurement": "normalized growth", "setting": "S. cerevisiae deletion strains, locus YML016C, strain PPZ1, stronger effect = lower value", "value": 0.996}, {"measurement": "normalized growth", "setting": "S. cerevisiae deletion strains, locus YML032C, strain rad52, stronger effect = lower value", "value": 0.998}, {"measurement": "normalized growth", "setting": "S. cerevisiae deletion strains, locus YML124C, strain tub3, stronger effect = lower value", "value": 1.02}, {"measurement": "normalized growth", "setting": "S. cerevisiae deletion strains, locus YMR078C, strain ctf18, stronger effect = lower value", "value": 1.02}, {"measurement": "normalized growth", "setting": "S. cerevisiae deletion strains, locus YMR223W, strain ubp8, stronger effect = lower value", "value": 1.01}, {"measurement": "normalized growth", "setting": "S. cerevisiae deletion strains, locus YMR307W, strain GAS1, stronger effect = lower value", "value": 1.18}, {"measurement": "normalized growth", "setting": "S. cerevisiae deletion strains, locus YNL067W, strain RPL9B, stronger effect = lower value", "value": 1.01}, {"measurement": "normalized growth", "setting": "S. cerevisiae deletion strains, locus YNL153C, strain GIM3, stronger effect = lower value", "value": 1.04}, {"measurement": "normalized growth", "setting": "S. cerevisiae deletion strains, locus YNL233W, strain BNI4, stronger effect = lower value", "value": 1.06}, {"measurement": "normalized growth", "setting": "S. cerevisiae deletion strains, locus YNL250W, strain rad50, stronger effect = lower value", "value": 1.05}, {"measurement": "normalized growth", "setting": "S. cerevisiae deletion strains, locus YNL271C, strain bni1, stronger effect = lower value", "value": 1.01}, {"measurement": "normalized growth", "setting": "S. cerevisiae deletion strains, locus YNL298W, strain CLA4, stronger effect = lower value", "value": 1}, {"measurement": "normalized growth", "setting": "S. cerevisiae deletion strains, locus YNL307C, strain MCK1, stronger effect = lower value", "value": 1.03}, {"measurement": "normalized growth", "setting": "S. cerevisiae deletion strains, locus YNR052C, strain pop2, stronger effect = lower value", "value": 1.04}, {"measurement": "normalized growth", "setting": "S. cerevisiae deletion strains, locus YOL012C, strain htz1", "value": 0.98}, {"measurement": "normalized growth", "setting": "S. cerevisiae deletion strains, locus YOL147C, strain pex11, stronger effect = lower value", "value": 1.01}, {"measurement": "normalized growth", "setting": "S. cerevisiae deletion strains, locus YOR061W, strain CKA2, stronger effect = lower value", "value": 1}, {"measurement": "normalized growth", "setting": "S. cerevisiae deletion strains, locus YOR069W, strain VPS5, stronger effect = lower value", "value": 1.01}, {"measurement": "normalized growth", "setting": "S. cerevisiae deletion strains, locus YOR136W, strain idh2, stronger effect = lower value", "value": 1.06}, {"measurement": "normalized growth", "setting": "S. cerevisiae deletion strains, locus YOR144C, strain elg1, stronger effect = lower value", "value": 1.01}, {"measurement": "normalized growth", "setting": "S. cerevisiae deletion strains, locus YOR184W, strain ser1, stronger effect = lower value", "value": 0.99}, {"measurement": "normalized growth", "setting": "S. cerevisiae deletion strains, locus YOR316C, strain cot1, stronger effect = lower value", "value": 1.02}, {"measurement": "normalized growth", "setting": "S. cerevisiae deletion strains, locus YPR119W, strain clb2, stronger effect = lower value", "value": 1.02}, {"measurement": "normalized growth", "setting": "S. cerevisiae deletion strains, locus YPR141C, strain kar3, stronger effect = lower value", "value": 1}, {"measurement": "normalized growth", "setting": "S. cerevisiae deletion strains, locus YPR163C, strain tif3, stronger effect = lower value", "value": 1.03}, {"measurement": "normalized growth", "setting": "S. cerevisiae deletion strains, locus YPR167C, strain met16, stronger effect = lower value", "value": 1.01}, {"measurement": "normalized growth", "setting": "S. cerevisiae deletion strains, strain wtn01, stronger effect = lower value", "value": 0.989}, {"measurement": "normalized growth", "setting": "S. cerevisiae strains, strain wild type, stronger effect = lower value", "value": 1.02}]}
